Measurements from PubChem BioAssay AID1159580 (chemical genetic matrix, 2015).
Out of some 5,500 compounds screened, about 2,000 (36%) were called active. Not shown: some 18% with an inconclusive outcome. No stated cut-off is given here; in the data, active means normalized growth mostly below about 0.91 (no sharp cut-off); inconclusive means no clear call, values can overlap the other calls; inactive means mostly above about 0.92. Some of the results follow.

Assay: chemical genetic growth profiling, strain panel (AID 1159580);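 further: tested at 20 µM; growth read once vehicle control cultures reached saturation at 30 °C; 1 = growth at the plate median or of vehicle wells; lower values mean less growth of the strain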
Conditions: growth OD

Measured: normalized growth

N/C(Cc1cccc2ccccc12)=N/O
inactive: S. cerevisiae deletion strains, locus YAL013W, strain DEP1, hits give low values 1 | S. cerevisiae deletion strains, locus YBR229C, strain ROT2, hits give low values 1.02 | S. cerevisiae deletion strains, locus YDL101C, strain DUN1, hits give low values 1.01 | S. cerevisiae deletion strains, locus YDR150W, strain NUM1, hits give low values 0.986 | S. cerevisiae deletion strains, locus YEL061C, strain CIN8, hits give low values 1.02 | S. cerevisiae deletion strains, locus YGR078C, strain PAC10, hits give low values 1.01 | S. cerevisiae deletion strains, locus YHR030C, strain SLT2, hits give low values 1.02 | S. cerevisiae deletion strains, locus YHR087W, strain rtc3, hits give low values 1.02 | S. cerevisiae deletion strains, locus YJL187C, strain SWE1, hits give low values 1.02 | S. cerevisiae deletion strains, locus YJR043C, strain POL32, hits give low values 1.02 | S. cerevisiae deletion strains, locus YJR075W, strain HOC1, hits give low values 1.05 | S. cerevisiae deletion strains, locus YKL190W, strain CNB1, hits give low values 1.02 | S. cerevisiae deletion strains, locus YLR039C, strain RIC1, hits give low values 1.06 | S. cerevisiae deletion strains, locus YLR058C, strain SHM2 (second series), hits give low values 1.01 | S. cerevisiae deletion strains, locus YLR085C, strain ARP6, hits give low values 1.14 | S. cerevisiae deletion strains, locus YLR262C, strain YPT6, hits give low values 1.02 | S. cerevisiae deletion strains, locus YML094W, strain GIM5, hits give low values 1.01 | S. cerevisiae deletion strains, locus YMR219W, strain ESC1, hits give low values 1.03 | S. cerevisiae deletion strains, locus YMR263W, strain SAP30, hits give low values 1.04 | S. cerevisiae deletion strains, locus YMR307W, strain GAS1, hits give low values 1.17 | S. cerevisiae deletion strains, locus YNL153C, strain GIM3, hits give low values 0.997 | S. cerevisiae deletion strains, locus YNL298W, strain CLA4 (second series), hits give low values 1.02 | S. cerevisiae deletion strains, locus YNL322C, strain KRE1, hits give low values 1 | S. cerevisiae deletion strains, locus YNR030W, strain Alg12, hits give low values 1 | S. cerevisiae deletion strains, locus YOL006C, strain TOP1, hits give low values 1.05 | S. cerevisiae deletion strains, locus YPL055C, strain LGE1, hits give low values 0.897 | S. cerevisiae deletion strains, locus YPR135W, strain CTF4, hits give low values 0.945 | S. cerevisiae strains, strain wild type, hits give low values 1.02
active: S. cerevisiae deletion strains, locus YPL241C, strain CIN2, hits give low values 1.22 [resistant]
